Compound activity from PubChem.
This excerpt belongs to a sample that is enriched for hits.
S aureus helic = inhibitors of S. aureus replicative helicase, primary screen, biochemical, fluorescence unwinding readout | replicative DNA helicase (DnaC/DnaB), Staphylococcus aureus | purified S. aureus helicase, fluorescence unwinding assay | inhibition, % (no concentration beside the values) | hit rate 0.05% among 120,000 | AID 485395, 2010; in the data active = inhibition above about 25%, passing the limit was not always enough
Sa growth 42C = S. aureus growth inhibition at 42 and 30 °C, primary screen, LtaS inhibitor project, RN4220, two temperatures; OD600, 20 h, 42 °C; active compounds read low; relative growth, % (test concentration not listed); hit rate 0.53% among 170,000; AID 720641, 2013;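 active = relative growth at most 50% at the other temperature and 20+ points below 30 °C, or under 10% at both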
HCMV NEC inh = inhibitors of HCMV UL50-UL53 interaction, biochemical, HTRF; HCMV UL50-UL53 nuclear egress complex (human cytomegalovirus); inhibition, % (no concentration beside the values); normalized percent inhibition; hit rate 0.15% among 190,000; in the data active = inhibition above about 27%, passing the limit was not always enough
Each line names hits and unclear results; the compound was inactive in the other large screens.

CC1(C)CC(=O)C(C2(O)C(=O)c3ccccc3C2=O)C(=O)C1	HCMV NEC inh 82
COc1cc(-c2c(C#N)c(SCC#N)nc(N)c2C(=O)OC(C)C)cc(OC)c1OC	HCMV NEC inh 63
COC(=O)c1ccc2c(=O)[nH]c(COC(=O)CNC(=O)c3cccs3)nc2c1	S aureus helic 32.0
COC(=O)c1ccc(CSc2nnc(COc3ccccc3)o2)o1	none
O=C(Nc1ccc(Cl)c(Cl)c1)Oc1ccc(NC(=O)c2ccco2)cc1	Sa growth 42C 3.7
CC(C)Oc1ccc(Cl)cc1-c1nnc2ccccn12	none (no result: S aureus helic, Sa growth 42C)
O=C(CCN1CCOCC1)c1ccc(O)cc1	none (no result: S aureus helic)
CS(=O)c1sc(C(=O)OCc2ccccc2)c2c1C(=O)CC(C)(C)C2 (stereo unspecified)	Sa growth 42C -0.7 (no result: S aureus helic)
Cc1cccc(-c2nn3c(=O)cc(N4CCN(S(=O)(=O)c5ccccc5C)CC4)nc3s2)c1	none (no result: S aureus helic, Sa growth 42C)
CN(C)CCNC(=O)c1nc(-c2cccnc2)no1	none (no result: HCMV NEC inh)
Clc1ccc(-c2csc3ncnc(Nc4ccc5c(c4)OCCO5)c23)cc1	none (no result: S aureus helic, Sa growth 42C)
Cc1ccc(C2=N/C(=C\c3cccs3)C(=O)O2)cc1	none (no result: Sa growth 42C)
COc1ccc(C(=O)OCCCN(C2=NS(=O)(=O)c3ccccc32)c2ccccc2)cc1	none (no result: S aureus helic, Sa growth 42C)
CC(=C\c1ccccc1)/C=C1/SC(=S)N(C2CCCCC2)C1=O	none (no result: HCMV NEC inh)
CN(Cn1nc(-c2ccc3c(c2)OCO3)oc1=S)C1CCCCC1	Sa growth 42C 44.9
Cc1ccc2c(Cl)cc(Cl)c(OCC(=O)Nc3c(F)cccc3F)c2n1	Sa growth 42C -0.2
N#CCN(CC#N)C(=O)c1cccs1	none (no result: S aureus helic)
COc1ccccc1-c1n[nH]n2c1nc(=O)c1ccccc12	none
c1ccc(-c2nc3ccccn3c2NC2CCCC2)nc1	Sa growth 42C -0.1
Cc1ccc(N2CC(C(=O)Nc3cccc(-c4noc(C5CCC5)n4)c3)CC2=O)cc1C (stereo unspecified)	none (no result: S aureus helic, Sa growth 42C)
FC(F)(F)c1ccccc1-n1ccnc1	none (no result: S aureus helic, Sa growth 42C)
N#C/C(C(N)=O)=C1/C(=O)Nc2ccc(Br)cc21	Sa growth 42C 9.1
N#C/C(=N\Nc1ccc(F)cc1)C(=O)NCC1CCCO1 (stereo unspecified)	none
CC(=O)N1c2ccccc2CCc2ccc(NC(=S)NC(=O)/C=C/c3ccccc3)cc21	none
C/C(=N\NC(N)N)C1CCCCCCCCCCC1	Sa growth 42C -0.4
Cc1c(C(=O)NC(C)C)oc2c1-c1[nH]ncc1CC2	HCMV NEC inh 70 (no result: S aureus helic)
O=C1N(Cc2ccccc2)c2cccc3cccc(c23)N1Cc1ccccc1	none (no result: HCMV NEC inh)
CCOCCCNCc1ccc(-c2cc(Cl)ccc2Cl)o1	none (no result: S aureus helic, Sa growth 42C)
COc1ccc(/C=C2\SC(=O)N(CCNC(=O)c3nn(C)c(=O)c4ccccc34)C2=O)cc1	none
O=C(O)Cc1nc2ccccc2s1	Sa growth 42C -0.3
O=c1[nH]c2ccccc2nc1NCc1ccccc1	none
COc1ccc(CCNc2ncc3c(n2)c(=O)c(C#N)c2[nH]c4ccccc4c(=O)n23)cc1OC	none
Cc1c(Sc2ccc(Cl)cc2)cnn1C(=O)NC(C)C	none (no result: S aureus helic)
Cc1noc(C)c1CSc1ccccc1C(=O)OCC(=O)NC1(C#N)CCCCC1	none
O=C1C(Sc2ccccc2)=C/C(=N/S(=O)(=O)c2cccs2)c2ccccc21	Sa growth 42C 0.0 (no result: HCMV NEC inh)
CS/C(=N\S(=O)(=O)c1cccs1)NC(=O)c1ccccc1	none
OC1CCCc2ccccc21 (stereo unspecified)	none
O=C(/C=C/c1ccc2c(c1)OCO2)N1CCN(CCN2C(=O)c3cccc4cccc(c34)C2=O)CC1	none (no result: S aureus helic, Sa growth 42C)
O=C(O)CCCc1nc2ccccc2s1	none
CCOC(=O)c1c(-c2ccc(C)o2)csc1NC(=S)NC(=O)N(C)C	Sa growth 42C -0.6
CCOC(=O)c1sc(NC(=O)c2sc3ccccc3c2Cl)c(C(=O)OCC)c1C	none (no result: S aureus helic, Sa growth 42C)
N#C/C(=C\c1ccco1)S(=O)(=O)c1ccc(Cl)cc1	none
COc1cc(OC)cc(-c2noc(-c3cn(C)c4cc(N5CCOCC5)c(F)cc4c3=O)n2)c1	none (no result: S aureus helic, Sa growth 42C)
CNC(=O)c1cn2c3c(ccc(Cl)c3c1=O)OC(C)C2 (stereo unspecified)	HCMV NEC inh 50.4
CCn1cc(C(=O)O)c(=O)c2cc(F)c(N3CCN(C(=S)NC)CC3)cc21	none
C/C=C(/C)C(=O)OC1CC(O)(C(C)C)C2C(OC(=O)c3ccc(O)cc3)CC(C)=CCC12C (stereo unspecified)	Sa growth 42C 6.0
COc1cc(=O)n(-c2ccc(C)cc2)nc1C(=O)Nc1ccc(Br)cc1	none (no result: S aureus helic, Sa growth 42C)
CCCCOc1ccc(C(=O)N2CCCCC2CCN2CCOCC2)cc1 (stereo unspecified)	none (no result: S aureus helic)
CC(CC(=O)NCc1ccccc1)S(=O)(=O)c1ccc2c(c1)NC(=O)CS2 (stereo unspecified)	none
O=S(=O)(Nc1ccc(O)c2ccccc12)c1ccccc1	Sa growth 42C 5.0
O=C(COc1ccccc1Cl)NCC(c1ccccc1)c1c[nH]c2ccccc12 (stereo unspecified)	none (no result: S aureus helic, Sa growth 42C)
Cc1cccc(-n2nnnc2S(C)(=O)=O)c1	Sa growth 42C -0.6 (no result: S aureus helic, HCMV NEC inh)
Cc1cc(NN)nc(SCC(=O)NN)n1	none
CNc1nc(OCC(F)(F)C(F)F)nc(N(c2ccccc2)c2ccccc2)n1	none
CCC(C(=O)Nc1cccc(OC)c1)n1nc(-c2ccc(C)cc2)ccc1=O (stereo unspecified)	none (no result: S aureus helic, Sa growth 42C)
CC(C)NC(=O)c1cn2c3c(ccc(Cl)c3c1=O)OC(C)C2 (stereo unspecified)	none
COC(=O)c1ccc2c(=O)[nH]c(COC(=O)c3ccc4c(c3)OCO4)nc2c1	none
N#Cc1nccnc1S(=O)(=O)c1cccs1	Sa growth 42C -0.7 (no result: S aureus helic)
CCN(CC)S(=O)(=O)c1ccc(N2CC(C(=O)NC3CCCc4ccccc43)CC2=O)cc1 (stereo unspecified)	none
Cc1[nH]c2ccccc2c1C(Nc1ccccc1)c1ccccn1 (stereo unspecified)	none
COC(c1cccs1)c1c(C)[nH]c2ccccc12 (stereo unspecified)	Sa growth 42C 2.0
Cc1ccc(C(=O)OCCN2CCCCC2)cc1	none
Cc1ccc(/C(C#N)=C\c2cccs2)cc1	none
CCOC(=O)/C(C#N)=C1\C(=O)Nc2ccccc21	none
N#CSCC(=O)c1cccs1	Sa growth 42C 1.0
Cc1ccc(/C(C#N)=C\c2ccco2)cc1	Sa growth 42C 42
Cc1[nH]c2ccccc2c1C(c1ccncc1)N1CCN(C)CC1 (stereo unspecified)	none (no result: Sa growth 42C)
Cc1[nH]n(-c2ccccc2)c(=O)c1/C=N/O	none
O=C1c2ccccc2C(=O)c2sccc21	Sa growth 42C 1.6
CSc1cccc(-c2nnc(NC(=O)c3ccc4c(c3)OCCO4)o2)c1	Sa growth 42C 7.7 (no result: S aureus helic, HCMV NEC inh)
COc1ccc(Cl)cc1S(=O)(=O)NCc1ccco1	none (no result: Sa growth 42C)
C[n+]1ccc(/C=C/c2ccccc2F)c2ccccc21	none (no result: HCMV NEC inh)
CC1=C(C(=O)OC2CCCC2C)C(c2cc3c(cc2Br)OCO3)NC(=O)N1 (stereo unspecified)	none (no result: S aureus helic, Sa growth 42C)
COc1ccc(CN2C(=O)NC(=O)/C(=C\c3cc(OC)ccc3OC)C2=O)cc1	HCMV NEC inh 83.2 (no result: S aureus helic, Sa growth 42C)
C(=C1\CCCC2=C1Nc1nnnn1C2c1ccccc1)/c1ccccc1 (stereo unspecified)	none (no result: S aureus helic, Sa growth 42C)
O=C1/C(=C/c2cccnc2)SC(=S)N1C1CCCC1	Sa growth 42C 7.2
O=C(COc1cc2oc(=O)c3c(c2cc1Cl)CCC3)NCc1ccco1	none
CC(N=c1ccccn1C(=O)Nc1ccc(Cl)c(Cl)c1)c1ccco1 (stereo unspecified)	Sa growth 42C -0.8
C=CCN1C(=O)C(CC(=O)NCC(=O)O)SC1=Nc1ccc(Cl)cc1 (stereo unspecified)	none
COc1ccc(-c2nnc3sc(-c4c[nH]c5ccccc45)nn23)cc1OC	none (no result: S aureus helic, Sa growth 42C)
CCOc1ccc(-c2c(C#N)c(N)nc(SCC#N)c2C#N)cc1	none (no result: Sa growth 42C)
CCOc1ccc(NC(=O)C2NC(=O)CC2c2ccccc2)cc1 (stereo unspecified)	none
CS(=O)(=O)c1ccccc1-c1nnc(NC(=O)c2ccc3c(c2)OCCO3)o1	none (no result: S aureus helic, HCMV NEC inh)
O=C(O)CCc1ccc(-c2cccs2)o1	none
O=c1ccsn1Cc1ccccc1	Sa growth 42C -0.8
